Screen size: about 5,500 compounds; about 2,000 (36%) were called active. Inconclusive results (about 18%) are left out. No stated cut-off is given here; in the data, active means normalized growth mostly below about 0.91 (no sharp cut-off); inconclusive means no clear call, values can overlap the other calls; inactive means mostly above about 0.92. The list shows a part of the results.
Assay: chemical genetic growth profiling, strain panel (AID 1159580);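 further: tested at 20 µM; growth read once vehicle control cultures reached saturation at 30 °C; 1 = growth at the plate median or of vehicle wells; lower values mean less growth of the strain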
Details: growth OD

Measured: normalized growth

CC[C@H]1OC(=O)[C@H](C)[C@@H](O[C@H]2C[C@@](C)(OC)[C@@H](O)[C@H](C)O2)[C@H](C)[C@@H](O[C@@H]2O[C@H](C)C[C@H](N(C)C)[C@H]2O)[C@](C)(OC)C[C@@H](C)C(=O)[C@H](C)[C@@H](O)[C@]1(C)O
inactive: S. cerevisiae deletion strains, locus YAL013W, strain DEP1, hits give low values 0.992 | S. cerevisiae deletion strains, locus YBR021W, strain FUR4, hits give low values 1.01 | S. cerevisiae deletion strains, locus YBR229C, strain ROT2, hits give low values 0.989 | S. cerevisiae deletion strains, locus YCL029C, strain bik1, hits give low values 0.994 | S. cerevisiae deletion strains, locus YDL035C, strain GPR1, hits give low values 0.977 | S. cerevisiae deletion strains, locus YDL074C, strain BRE1, hits give low values 0.949 | S. cerevisiae deletion strains, locus YDL101C, strain DUN1, hits give low values 0.992 | S. cerevisiae deletion strains, locus YDL134C, strain PPH21, hits give low values 0.989 | S. cerevisiae deletion strains, locus YDL185W, strain tfp1, hits give low values 0.994 | S. cerevisiae deletion strains, locus YDL192W, strain arf1, hits give low values 0.966 | S. cerevisiae deletion strains, locus YDR101C, strain arx1, hits give low values 0.973 | S. cerevisiae deletion strains, locus YDR150W, strain NUM1, hits give low values 0.987 | S. cerevisiae deletion strains, locus YDR162C, strain NBP2, hits give low values 0.974 | S. cerevisiae deletion strains, locus YDR318W, strain mcm21, hits give low values 0.986 | S. cerevisiae deletion strains, locus YDR388W, hits give low values 0.986 | S. cerevisiae deletion strains, locus YDR502C, strain sam2, hits give low values 0.99 | S. cerevisiae deletion strains, locus YEL061C, strain CIN8, hits give low values 0.985 | S. cerevisiae deletion strains, locus YER110C, hits give low values 1.04 | S. cerevisiae deletion strains, locus YER155C, strain BEM2, hits give low values 0.987 | S. cerevisiae deletion strains, locus YER167W, strain BCK2, hits give low values 0.986 | S. cerevisiae deletion strains, locus YGL078C, strain dbp3, hits give low values 1.01 | S. cerevisiae deletion strains, locus YGL086W, strain mad1, hits give low values 0.969 | S. cerevisiae deletion strains, locus YGL248W, strain PDE1, hits give low values 0.986 | S. cerevisiae deletion strains, locus YGR078C, strain PAC10, hits give low values 0.991 | S. cerevisiae deletion strains, locus YGR135W, strain pre9, hits give low values 0.989 | S. cerevisiae deletion strains, locus YGR229C, strain SMI1, hits give low values 0.963 | S. cerevisiae deletion strains, locus YGR252W, strain gcn5, hits give low values 0.932 | S. cerevisiae deletion strains, locus YHR030C, strain SLT2, hits give low values 0.986 | S. cerevisiae deletion strains, locus YHR079C, strain IRE1 (second series), hits give low values 0.983 | S. cerevisiae deletion strains, locus YHR094C, strain hxt1, hits give low values 0.982 | S. cerevisiae deletion strains, locus YHR129C, strain ARP1, hits give low values 0.981 | S. cerevisiae deletion strains, locus YHR200W, strain rpn10, hits give low values 0.98 | S. cerevisiae deletion strains, locus YIL066C, strain RNR3, hits give low values 0.985 | S. cerevisiae deletion strains, locus YIL073C, strain SPO22, hits give low values 0.985 | S. cerevisiae deletion strains, locus YIL125W, strain kgd1, hits give low values 1.01 | S. cerevisiae deletion strains, locus YIR030C, strain dcg1, hits give low values 0.999 | S. cerevisiae deletion strains, locus YJL095W, strain BCK1, hits give low values 0.971 | S. cerevisiae deletion strains, locus YJL134W, strain LCB3, hits give low values 0.989 | S. cerevisiae deletion strains, locus YJL168C, strain set2, hits give low values 0.978 | S. cerevisiae deletion strains, locus YJL187C, strain SWE1 (second series), hits give low values 0.989 | S. cerevisiae deletion strains, locus YJR043C, strain POL32, hits give low values 0.958 | S. cerevisiae deletion strains, locus YJR075W, strain HOC1, hits give low values 0.954 | S. cerevisiae deletion strains, locus YKL009W, strain mrt4, hits give low values 0.997 | S. cerevisiae deletion strains, locus YKL068W, hits give low values 0.982 | S. cerevisiae deletion strains, locus YKL085W, strain MDH1 (second series), hits give low values 0.978 | S. cerevisiae deletion strains, locus YKL085W, strain MDH1, hits give low values 0.978 | S. cerevisiae deletion strains, locus YKL190W, strain CNB1, hits give low values 0.967 | S. cerevisiae deletion strains, locus YKR001C, strain vps1, hits give low values 0.999 | S. cerevisiae deletion strains, locus YLR039C, strain RIC1, hits give low values 0.979 | S. cerevisiae deletion strains, locus YLR058C, strain SHM2, hits give low values 0.987 | S. cerevisiae deletion strains, locus YLR102C, strain apc9, hits give low values 0.997 | S. cerevisiae deletion strains, locus YLR262C, strain YPT6, hits give low values 1.03 | S. cerevisiae deletion strains, locus YLR268W, strain sec22, hits give low values 0.987 | S. cerevisiae deletion strains, locus YLR330W, strain CHS5, hits give low values 0.992 | S. cerevisiae deletion strains, locus YLR342W, strain FKS1 (second series), hits give low values 0.956 | S. cerevisiae deletion strains, locus YLR371W, strain rom2, hits give low values 0.967 | S. cerevisiae deletion strains, locus YLR418C, strain cdc73, hits give low values 0.916 | S. cerevisiae deletion strains, locus YML016C, strain PPZ1, hits give low values 0.986 | S. cerevisiae deletion strains, locus YML032C, strain rad52, hits give low values 0.971 | S. cerevisiae deletion strains, locus YML124C, strain tub3, hits give low values 0.983 | S. cerevisiae deletion strains, locus YMR078C, strain ctf18, hits give low values 1 | S. cerevisiae deletion strains, locus YMR223W, strain ubp8, hits give low values 0.998 | S. cerevisiae deletion strains, locus YMR263W, strain SAP30, hits give low values 0.987 | S. cerevisiae deletion strains, locus YMR307W, strain GAS1, hits give low values 0.789 | S. cerevisiae deletion strains, locus YNL067W, strain RPL9B, hits give low values 0.983 | S. cerevisiae deletion strains, locus YNL128W, strain TEP1, hits give low values 0.979 | S. cerevisiae deletion strains, locus YNL153C, strain GIM3, hits give low values 0.983 | S. cerevisiae deletion strains, locus YNL233W, strain BNI4, hits give low values 0.982 | S. cerevisiae deletion strains, locus YNL250W, strain rad50, hits give low values 1 | S. cerevisiae deletion strains, locus YNL271C, strain bni1, hits give low values 1.01 | S. cerevisiae deletion strains, locus YNL298W, strain CLA4, hits give low values 1.02 | S. cerevisiae deletion strains, locus YNL307C, strain MCK1, hits give low values 1 | S. cerevisiae deletion strains, locus YNL322C, strain KRE1, hits give low values 0.987 | S. cerevisiae deletion strains, locus YNR052C, strain pop2, hits give low values 0.937 | S. cerevisiae deletion strains, locus YOL006C, strain TOP1, hits give low values 0.757 | S. cerevisiae deletion strains, locus YOL012C, strain htz1 0.325 | S. cerevisiae deletion strains, locus YOL147C, strain pex11, hits give low values 0.993 | S. cerevisiae deletion strains, locus YOR061W, strain CKA2, hits give low values 0.987 | S. cerevisiae deletion strains, locus YOR069W, strain VPS5, hits give low values 0.98 | S. cerevisiae deletion strains, locus YOR136W, strain idh2, hits give low values 1.01 | S. cerevisiae deletion strains, locus YOR144C, strain elg1, hits give low values 0.973 | S. cerevisiae deletion strains, locus YOR184W, strain ser1, hits give low values 0.991 | S. cerevisiae deletion strains, locus YOR316C, strain cot1, hits give low values 0.986 | S. cerevisiae deletion strains, locus YPL055C, strain LGE1, hits give low values 0.962 | S. cerevisiae deletion strains, locus YPL241C, strain CIN2, hits give low values 0.976 | S. cerevisiae deletion strains, locus YPR119W, strain clb2, hits give low values 0.975 | S. cerevisiae deletion strains, locus YPR141C, strain kar3, hits give low values 1.01 | S. cerevisiae deletion strains, locus YPR163C, strain tif3, hits give low values 0.955 | S. cerevisiae deletion strains, locus YPR167C, strain met16, hits give low values 0.996 | S. cerevisiae deletion strains, strain wtn01, hits give low values 0.964 | S. cerevisiae strains, strain wild type, hits give low values 0.982

— PubChem BioAssay AID1159580 (chemical genetic matrix, 2015)
